According to PubChem BioAssay (Tox21):
Records with an inconclusive call do not appear. Calls of active or inactive are those of the source. Calls follow the shape of the dose curve; as a rule, active = well fitted cell-killing curve with a large enough effect in the repeat runs; inconclusive = weak or mixed curves, or effect the other way; inactive = no such curve, though single readings can be large or run the other way.

test: qHTS assay to identify small molecule antagonists of the glucocorticoid receptor (GR) signaling pathway - cell viability counter screen (AID 720693); details: GR-bla HeLa viability, CellTiter-Glo luminescence, 18 h, with 5 nM dexamethasone present; series mostly up to 58.5 µM; also: nearly all actives have a fitted effect of over 55% in size

Q: Which outcome does the source give for CCCCOC(=O)c1ccccc1C(=O)OCCCC here?
A: Its outcome is “inactive”.

Q: For CCC12COCN1COC2, which outcome is on record?
A: The outcome was “inactive”.

Q: With CN(N=O)c1ccccc1 as the molecule, how does the outcome read?
A: The outcome was “inactive”.

Q: For [O-][Cl+2]([O-])O, which outcome is on record?
A: The outcome was “inactive”.

Q: For ClCCBr, which outcome is on record?
A: Its outcome is “inactive”.

Q: With CCOP(=S)(OCC)Oc1cnc2ccccc2n1 as the molecule, how does the outcome read?
A: The outcome was “inactive”.

Q: Which outcome does the source give for Clc1ccc(Cl)cc1 here?
A: The outcome was “inactive”.

Q: For Cc1ccccc1O, which outcome is on record?
A: Its outcome is “inactive”.

Q: With C#CC(C)(C)NC(=O)c1cc(Cl)cc(Cl)c1 as the molecule, how does the outcome read?
A: The outcome was “inactive”.

Q: With CC(C)C1(C)N=C(c2nc3ccccc3cc2C(=O)O)NC1=O (centres undefined) as the molecule, how does the outcome read?
A: Its outcome is “inactive”.

Q: Which outcome does the source give for Nc1c(Cl)c(Cl)nc(C(=O)O)c1Cl here?
A: The outcome was “inactive”.

Q: Which outcome does the source give for Nc1ccc(Oc2ccc(N)cc2)cc1 here?
A: The outcome was “inactive”.

Q: With c1ccc(OP(Oc2ccccc2)Oc2ccccc2)cc1 as the molecule, how does the outcome read?
A: Its outcome is “inactive”.

Q: For Cn1cc(-c2ccccc2)c(=O)c(-c2cccc(C(F)(F)F)c2)c1, which outcome is on record?
A: Its outcome is “inactive”.

Q: Which outcome does the source give for CCOP(=S)(OCC)SCCSCC here?
A: Its outcome is “inactive”.

Q: With CC(C)(Cl)Cl as the molecule, how does the outcome read?
A: Its outcome is “inactive”.

Q: With COP(N)(=O)SC (centres undefined) as the molecule, how does the outcome read?
A: The outcome was “inactive”.

Q: Which outcome does the source give for CCC[CH2][Sn]([Cl])([Cl])[Cl] here?
A: The outcome was “inactive”.

Q: For CCN(CC)CCO, which outcome is on record?
A: The outcome was “inactive”.

Q: Which outcome does the source give for CCCC1COC(Cn2cncn2)(c2ccc(Cl)cc2Cl)O1 (centres undefined) here?
A: Its outcome is “inactive”.

Q: With C=CC(N)=O as the molecule, how does the outcome read?
A: Its outcome is “inactive”.

Q: For Clc1ccccc1Cl, which outcome is on record?
A: The outcome was “inactive”.

Q: Which outcome does the source give for CCC(C)(CC)c1cc(NC(=O)c2c(OC)cccc2OC)on1 here?
A: The outcome was “inactive”.

Q: Which outcome does the source give for CON(C)C(=O)Nc1ccc(Cl)c(Cl)c1 here?
A: The outcome was “inactive”.

Q: For CC(C)N1C(=O)c2ccccc2NS1(=O)=O, which outcome is on record?
A: Its outcome is “inactive”.

Q: With COc1ccc2c3c1O[C@H]1[C@@H](O)C=C[C@H]4[C@@H](C2)N(C)CC[C@@]341 as the molecule, how does the outcome read?
A: Its outcome is “inactive”.

Q: With O=c1[nH]c2ccccc2c(=O)o1 as the molecule, how does the outcome read?
A: The outcome was “inactive”.

Q: With CCCCCCCCCCCC#N as the molecule, how does the outcome read?
A: Its outcome is “inactive”.

Q: With Cc1ccc(N)cc1N as the molecule, how does the outcome read?
A: The outcome was “inactive”.
